# Assay outcomes from PubChem.
# Pf growth 96h = inhibits malaria parasite growth, 96 h; Potency, µM (doses to about 28.7 µM), for the others: top-dose activity change, negative = inhibition, most hits filed as inhibitors; 6.9% of 320,000 active; P. falciparum luciferase reporter growth, 96 h; note: potency is the fitted concentration of half-maximal effect; % is set by controls: 0 for no effect and ±100 for the full control effect
#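 Two parasite generations (96 h, 37 C, 5% CO2) of compound exposure in infected erythrocytes (0.05% parasitemia, 2% hematocrit). Luciferase-reporter P. falciparum; decreased luminescence indicates inhibited growth, aimed at apicoplast-acting delayed death.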
# HCV inh = blocks hepatitis C virus; 3.4% of 340,000 active; Huh7.5.1 HCVcc-Cre infection, luciferase reporter, 44 h; Potency, µM (highest dose often 41.8 µM), for the others: top-dose activity change, negative = inhibition, most hits filed as inhibitors; note: potency is the fitted concentration of half-maximal effect; % is set by controls: 0 for no effect and ±100 for the full control effect
#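 Whole-lifecycle infectious HCVcc-Cre system; cells 1,000/well, compound then virus (~0.5 moi) added 4 h after plating, 44 h culture. Luciferase read 15 sec following 15 min substrate incubation, room temp.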
# Shiga inhibitor = Shiga toxin inhibition; Vero cells, Shiga toxin protein synthesis inhibition reporter; inhibition, % at 38.7 µM; 9.2% of 290,000 active; in the data active = inhibition mostly above about 28%, no sharp cut-off; inactive = mostly below about 43%; note: 0% is about no effect
# Pf growth 48h = P. falciparum growth inhibition at 48 hours (one generation) | P. falciparum luciferase growth in erythrocytes, 48 h | Potency, µM (top dose mostly 28.7 µM), inactives show top-dose activity change, negative = inhibition, actives largely listed as inhibitors | 5.9% of 310,000 active | AID 504832; note: potency is the fitted concentration of half-maximal effect; % is set by controls: 0 for no effect and ±100 for the full control effect
#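 Luminescence readout; reporter = integrated firefly luciferase in P. falciparum. RBC culture at 2% hematocrit, 0.1% parasitemia final, 37 C/5% CO2; decreased signal taken as growth inhibition.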
# AMA1-RON2 inh = disrupts binding of P. falciparum AMA1 to RON2 | AlphaScreen AMA1-biotinylated RON2 peptide binding | Potency, µM (doses to about 58.2 µM), for the others: top-dose activity change, negative = inhibition, hits mostly inhibitors | 0.2% of 360,000 active | AID 720542;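 note: potency is the fitted concentration of half-maximal effect; 0% = vehicle wells and -100% = peptide control; nearly all actives have a fitted effect of over 45% in size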
#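 AMA1 (3D7) with his tag at 25 nM final met compounds first, then biotinylated RON2 peptide at 25 nM; detection used donor plus acceptor beads, 10 µg/mL apiece, read by AlphaScreen after 30 min at room temperature.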
# CHX counter = counter-screen for Shiga toxin inhibitors: cycloheximide protein synthesis inhibition | cell reporter, cycloheximide protein synthesis inhibition counterscreen | max response, % | 12% of 300,000 active; in the data active = max response mostly above about 13%, no sharp cut-off; inactive = mostly below about 14%; note: read at 38.3 µM for the half of the compounds with a filed dose; 0% is about no effect
# * = called active by the depositor; ? = inconclusive; · = no result given; ! = not active in a repeat; [ ] = dose if it differs, or a comment. Rows were chosen to be rich in hits. Some 21% of all compounds tested hit in one or more screens of this group. Unless noted, calls come from the whole dose curve; as a rule, active = well fitted curve in the direction sought with a large enough effect; inconclusive = small, poorly fitted or top-dose-only effect, or another doubt; inactive = no such curve, though single readings can be large; an effect the other way counts as inactive or inconclusive.
SMILES,Pf growth 96h,HCV inh,Shiga inhibitor,Pf growth 48h,AMA1-RON2 inh,CHX counter
CCN(C(=O)COC(=O)c1cncc(Br)c1)C1CCS(=O)(=O)C1 (centres undefined),-17%,-4%,-5,12%,4%,2
CCOC(=O)N1CCN(C(=O)c2c[nH]c3ccc(S(=O)(=O)N(C)c4ccc(OCC)cc4)cc3c2=O)CC1,13µM*,18%,-2,24%,8%,-4
O=C(Nc1ccccc1)c1cc([N+](=O)[O-])ccc1Cl,42%,?,-4,44%,2%,-3
C/C(=N\NC(=O)c1ccn(C)n1)c1cccc(NC(=O)c2ccc(C)s2)c1,57%,?,77*,95%,0%,32*
CC(C)C(=O)Nc1ccc(-c2nc3ccccc3c(=O)o2)cc1,12%,-6%,-1,26%,3%,-2
Cc1sc2nc(SCC(=O)NCc3ccco3)n(CCc3ccccc3)c(=O)c2c1C,-1%,12%,-1,12µM*,9%,-1
CC1(C(=O)Nc2nc3ccccc3s2)CC1(Br)Br (centres undefined),-13%,6%,94*,10%[0.00184 µM],0%,44*
Cc1cc(C)c(C)c(OCC(=O)O/N=C(\N)c2ccccn2)c1,?,10µM*,32,·,42%,22
C/C(=N\N(Cc1ccccc1)c1ccccc1)c1cccnc1,13µM*,-4%,24,8.3µM*,-20%,-1
CCOC(=O)N1CCN(C(=O)CSc2ccc(-c3cccnc3)nn2)CC1,?,·,-9,-16%,·,-3
O=[N+]([O-])c1ccc(NNC(=S)Nc2ccc(F)cc2)cc1,?,?,86*,?,31%,27*
CCOc1ccc2nc(C)cc(Nc3ccc(N4CCOCC4)cc3)c2c1,2.6µM*,1%[0.335 µM],-21,2.1µM*,·,-4
O=C(Cn1c(-c2cncs2)nc2ccccc21)NCCc1ccccc1,?,-11%,13,·,0%,-3
Cc1ccc(S(=O)(=O)NN2C(=O)c3ccccc3NC2c2ccccc2)cc1 (centres undefined),?,?,98*,-1%,-2%,24*
c1ccc(CCc2nn3c(C4COc5ccccc5O4)nnc3s2)cc1 (centres undefined),26%,3%,35*,6%,11%,24*
C=CCN=C(NC#N)SCc1ccccc1,14%,19%,-15,23%,-11%,-3
Cc1ccc(S(=O)(=O)NCc2cccc([N+](=O)[O-])c2)cc1,·,·,·,·,-7%,·
O=C(COc1ccc(S(=O)(=O)N2CCOCC2)cc1)Nc1ccc(Br)cc1,·,10µM*,·,·,-9%,·
Cc1ccc(-c2nnc(SCc3nc(N)nc(Nc4ccccc4C)n3)n2N)cc1,·,3%,8,-2%,-1%,-4
N#Cc1cnc(SCCc2ccccc2)nc1N,19%,2.2µM*,39*,72%,14%,24*
COc1ccc(S(=O)(=O)N2CCOCC2)cc1NC(=O)CCOc1ccc(C(C)(C)C)cc1,?,?,·,?,2%,·
CS(=O)(=O)N1CCc2cc(C(=O)Nc3ccc(O)cc3)ccc21,?,-13%,-9,-7%,-1%,-3
CCN(CC)S(=O)(=O)c1ccc(/C=C/C(=O)Nc2cccc(F)c2)cc1,2.9µM*,13µM*,28,?,13%,33*
Cc1ccc(N2C(=O)C3CC(c4ccccc4)=C4C5C=CC(C6C(=O)N(c7ccc(C)cc7C)C(=O)C56)C4C3C2=O)c(C)c1 (centres undefined),·,?,-24,2.1µM*,-13%,-6
Cc1ccc(CN2C(=O)CCC2(C)c2nnnn2-c2ccc3c(c2)OCCO3)cc1 (centres undefined),·,·,·,·,3%,·
SMILES,Pf growth 96h,HCV inh,Shiga inhibitor,Pf growth 48h,AMA1-RON2 inh,CHX counter
CCCC(=O)N1CCC1(C)C(=O)Nc1ccc(OC(F)F)cc1 (centres undefined),·,·,·,·,10%,·
O=C(Nc1ccc(S(=O)(=O)Nc2ncccn2)cc1)C1CC(=O)N(c2ccc(Cl)cc2)C1 (centres undefined),-4%,17%,-2,23%,6%,-3
COC(C(=O)Nc1c(F)cccc1F)c1ccccc1 (centres undefined),21%,19%,-11,-1%,-3%,-2
COCCn1c(SCC(=O)Nc2ccc(F)cc2)nc2ccccc2c1=O,0%,-19%,3,-30%,0%,2
O=C(CN1CCC(NC(=O)c2ccco2)CC1)Nc1cccc2ccccc12,10µM*,3%,-2,?,-8%,1
Cn1cc(S(=O)(=O)c2ccccc2)c(=O)c2cc(Cl)ccc21,14%,-12%,-3,5%,4%,-9
CCOC(=O)CNC(=O)CSc1nnc(NC(=O)c2ccccc2Cl)s1,34%,-7%,59*,6%,-9%,29*
Cc1ccc(Cn2nc(C)cc2C(=O)Nc2ccccc2Cl)cc1,42%,-25%,147*,2%[0.00184 µM],-6%,59*
Cc1cccc(Cn2c(CN3CCN(Cc4ccccc4)CC3)nc3c2c(=O)[nH]c(=O)n3C)c1,1.9µM*,10µM*,-8,6.6µM*,-4%,-4
Cc1ccnc(NS(=O)(=O)c2cc(C(F)(F)F)ccc2Cl)c1,?,·,27,-25%,·,-1
Cc1ccc(-c2cc3nc(NCCc4ccncc4)n(C)c(=O)c3s2)cc1,·,·,·,·,-1%,·
O=C(c1cc(COc2cccc(C(F)(F)F)c2)on1)N1CCc2ccccc2C1,·,·,·,·,0%,·
Cc1ccc(N(C)C(=O)C2CCN(S(=O)(=O)c3ccc4c(c3)oc(=O)n4C)CC2)cc1,4%,14%,-17,·,-3%,-5
Cc1nn(C)c(C(=O)Nc2ccc(S(=O)(=O)NC34CC5CC(CC(C5)C3)C4)cc2)c1Br,-91%,10µM*,-44,?,-12%,-2
CCCCNC(=O)C1(C)CCCCN1C(=O)c1ccc(OC)c(C(F)(F)F)c1 (centres undefined),·,·,·,·,9%,·
CC(C)=CC(=O)Nc1ccc2c(c1)OCO2,·,7%,68*,205%,-1%,25*
N#Cc1ccc(CN2CCN(C(=O)c3ccc(S(=O)(=O)N4CCCCCC4)cc3)CC2)cc1,?,7.9µM*,·,13µM*,-1%,·
CCN(CC)CC(=O)Nc1ccc([N+](=O)[O-])cc1,23%,-9%,-5,5%,0%,-1
